# The panel holds about 79,000 compounds, 15% with a hit somewhere; the sample as a whole holds those more often. Values without a mark were called inactive. Calls of active or inactive are those of the source. No stated cut-off is given here; in the data, active means growth inhibition above about 70%; inactive means the rest.
# Key:
# [1] = NCI Yeast Anticancer Drug Screen. Data for the rad52 strain (AID 147);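 further: 0% = growth of vehicle-treated control cultures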; details: S. cerevisiae rad52 mutant growth inhibition, stronger effect = higher value
# How it was run: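 Measured: yeast growth inhibition. System: strain with a defined DNA damage repair alteration. Reference: vehicle-treated control cultures.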
# [2] = NCI Yeast Anticancer Drug Screen. Data for the wt1 strain (AID 149);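 further: 0% = growth of vehicle-treated wt1 cultures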; details: S. cerevisiae wt1 strain (SPY 50644) growth inhibition, stronger effect = higher value
# How it was run: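 Compounds are added to wt1 yeast cultures. Growth is then measured. Inhibition is expressed relative to vehicle-treated controls.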
# [3] = NCI Yeast Anticancer Drug Screen. Data for the rad50EPP+ strain (AID 151);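 further: 0% = growth of vehicle-treated control cultures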; details: S. cerevisiae rad50 mutant strain, stronger effect = higher value
# How it was run: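 One strain with a rad50 alteration (rad50EPP+) was compound-treated, its growth then compared to that of vehicle controls.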
# [4] = NCI Yeast Anticancer Drug Screen. Data for the mgt1 strain (AID 153); details: S. cerevisiae mgt1 mutant growth inhibition, stronger effect = higher value
# How it was run: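 After exposure of the mgt1 yeast mutant to compound, growth was measured and reported as inhibition compared with vehicle controls.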
# [5] = NCI Yeast Anticancer Drug Screen. Data for the rad50 strain (AID 155);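 further: 0% = growth of vehicle-only cultures of the same strain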; details: S. cerevisiae rad50 strain growth inhibition, stronger effect = higher value
# How it was run: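 Inhibition values express reduced yeast growth in compound-treated cultures relative to vehicle-treated controls.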
# [6] = NCI Yeast Anticancer Drug Screen. Data for the mec2-1 strain (AID 157); details: S. cerevisiae mec2-1 strain, stronger effect = higher value
# How it was run: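 Test agents were screened against the mec2-1 yeast strain, with defined DNA repair or cell cycle alteration. Growth was scored as inhibition against vehicle-only controls.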
# [7] = NCI Yeast Anticancer Drug Screen. Data for the rad14 strain (AID 159);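 further: 0% = growth of vehicle-treated control cultures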; details: S. cerevisiae rad14 strain growth inhibition, stronger effect = higher value
# How it was run: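 A mutant yeast strain defective in DNA damage repair is treated with compound; inhibition of its growth is scored against untreated, vehicle-exposed cultures.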
# [8] = NCI Yeast Anticancer Drug Screen. Data for the sgs1 mgt1 strain (AID 161);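 further: 0% = growth of cultures given vehicle only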; details: S. cerevisiae sgs1 mgt1 strain, stronger effect = higher value
# How it was run: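 Genetically altered yeast, compound exposure, growth inhibition relative to vehicle.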
# [9] = NCI Yeast Anticancer Drug Screen. Data for the CLN2oe strain (AID 163);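 further: 0% = growth of vehicle-only control cultures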; details: S. cerevisiae CLN2oe strain, stronger effect = higher value
# How it was run: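 Here, growth inhibition in a cell-cycle-altered yeast strain after compound exposure was quantified against vehicle control growth.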
# [10] = NCI Yeast Anticancer Drug Screen. Data for the cln2 rad14 strain (AID 165);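 further: 0% = growth equal to vehicle treated cultures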; details: S. cerevisiae cln2 rad14 strain, stronger effect = higher value
# How it was run: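 Growth of compound-exposed yeast (cln2 rad14 genotype) measured and expressed as inhibition relative to vehicle.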
# [11] = NCI Yeast Anticancer Drug Screen. Data for the bub3 strain (AID 167); details: S. cerevisiae bub3 mutant strain, stronger effect = higher value
# How it was run: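 Steps: expose the mutant yeast strain to compound; grow alongside vehicle-treated cultures; measure growth; express inhibition against the vehicle cultures.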
# [12] = NCI Yeast Anticancer Drug Screen. Data for the wt2 strain (AID 169);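 further: 0% = growth of vehicle-treated yeast cultures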; details: S. cerevisiae wt2 strain growth inhibition, stronger effect = higher value
# How it was run: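 Genetically defined yeast strains from a DNA-repair/cell-cycle panel were used. Compound-exposed yeast growth was measured, and the inhibition was calculated relative to vehicle treatment.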
# [13] = NCI Yeast Anticancer Drug Screen. Data for the mlh1 strain (AID 171);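 further: 0% = growth of vehicle-treated control cultures of the same strain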; details: S. cerevisiae mlh1 strain growth inhibition, stronger effect = higher value
# How it was run: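 Here the genetically defined yeast mutant is grown with each compound, and the extent to which its growth falls below that of vehicle-exposed cells is reported.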
# [14] = NCI Yeast Anticancer Drug Screen. Data for the sgs1 strain (AID 173);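 further: 0% = growth of vehicle-only control cultures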; details: S. cerevisiae sgs1 mutant, stronger effect = higher value
# How it was run: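 Relative growth inhibition, referenced to vehicle, was determined in a yeast strain with a defined alteration affecting DNA damage repair or cell cycle control after compound exposure.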
# [15] = NCI Yeast Anticancer Drug Screen. Data for the mlh1 rad18 strain (AID 175); details: S. cerevisiae mlh1 rad18 strain growth inhibition, stronger effect = higher value
# How it was run: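 In this whole-cell yeast screen, a strain with altered DNA damage repair is challenged with compound, and its growth is measured against matched vehicle-treated controls.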
# [16] = NCI Yeast Anticancer Drug Screen. Data for the rad18 strain (AID 177); details: S. cerevisiae rad18 mutant growth inhibition, stronger effect = higher value
# How it was run: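 Screen uses a yeast strain with a defined lesion in DNA damage repair; compound effect is read as loss of growth compared to untreated vehicle cultures.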
# [17] = at 5.0 µM (retest, dose inferred, filed as 0.5)
# [18] = at 50.0 µM (retest, dose inferred, filed as 5.0)
smiles,measurement,setting,value
Cc1cc2c3ccccc3c3ccccc3c2nn1,growth inhibition,[1]; at 1.2 µM,2%
same,growth inhibition,[1]; at 3.7 µM,21%
same,growth inhibition,[1]; at 11.0 µM,60%
same,growth inhibition,[1]; at 33.0 µM,74% (active)
same,growth inhibition,[1]; at 100.0 µM,80% (active)
same,growth inhibition,[2]; at 1.2 µM,-7%
same,growth inhibition,[2]; at 3.7 µM,-6%
same,growth inhibition,[2]; at 11.0 µM,-8%
same,growth inhibition,[2]; at 33.0 µM,-8%
same,growth inhibition,[2]; at 100.0 µM,-5%
same,growth inhibition,[3]; at 1.2 µM,13%
same,growth inhibition,[3]; at 3.7 µM,38%
same,growth inhibition,[3]; at 11.0 µM,56%
same,growth inhibition,[3]; at 33.0 µM,60%
same,growth inhibition,[3]; at 100.0 µM,52%
same,growth inhibition,[4]; at 1.2 µM,-4%
same,growth inhibition,[4]; at 3.7 µM,-6%
same,growth inhibition,[4]; at 11.0 µM,-5%
same,growth inhibition,[4]; at 33.0 µM,-4%
same,growth inhibition,[4]; at 100.0 µM,-6%
same,growth inhibition,[5]; at 1.2 µM,5%
same,growth inhibition,[5]; at 3.7 µM,25%
same,growth inhibition,[5]; [17],2%
same,growth inhibition,[5]; at 11.0 µM,72% (active)
same,growth inhibition,[5]; at 33.0 µM,83% (active)
same,growth inhibition,[5]; [18],77% (active)
same,growth inhibition,[5]; at 50.0 µM,94.7% (active)
same,growth inhibition,[5]; at 100.0 µM,79% (active)
same,growth inhibition,[6]; at 1.2 µM,2%
same,growth inhibition,[6]; at 3.7 µM,0%
same,growth inhibition,[6]; [17],-46%
same,growth inhibition,[6]; at 11.0 µM,10%
same,growth inhibition,[6]; at 33.0 µM,7%
same,growth inhibition,[6]; [18],-15%
same,growth inhibition,[6]; at 50.0 µM,21.8%
same,growth inhibition,[6]; at 100.0 µM,12%
same,growth inhibition,[7]; at 1.2 µM,3%
same,growth inhibition,[7]; at 3.7 µM,8%
same,growth inhibition,[7]; at 11.0 µM,15%
same,growth inhibition,[7]; at 33.0 µM,15%
same,growth inhibition,[7]; at 100.0 µM,15%
same,growth inhibition,[8]; [17],-61%
same,growth inhibition,[8]; [18],-15%
same,growth inhibition,[8]; at 50.0 µM,36.5%
same,growth inhibition,[9]; at 1.2 µM,-3%
same,growth inhibition,[9]; at 3.7 µM,-3%
same,growth inhibition,[9]; at 11.0 µM,1%
same,growth inhibition,[9]; at 33.0 µM,1%
same,growth inhibition,[9]; at 100.0 µM,0%
same,growth inhibition,[10]; [17],-59%
same,growth inhibition,[10]; [18],-24%
same,growth inhibition,[10]; at 50.0 µM,27.5%
same,growth inhibition,[11]; at 1.2 µM,-9%
same,growth inhibition,[11]; at 3.7 µM,-1%
same,growth inhibition,[11]; [17],-64%
same,growth inhibition,[11]; at 11.0 µM,7%
same,growth inhibition,[11]; at 33.0 µM,9%
same,growth inhibition,[11]; [18],-31%
same,growth inhibition,[11]; at 50.0 µM,29.1%
same,growth inhibition,[11]; at 100.0 µM,11%
same,growth inhibition,[12]; at 1.2 µM,-4%
same,growth inhibition,[12]; at 3.7 µM,-3%
same,growth inhibition,[12]; at 11.0 µM,-3%
same,growth inhibition,[12]; at 33.0 µM,-3%
same,growth inhibition,[12]; at 100.0 µM,-6%
same,growth inhibition,[13]; at 1.2 µM,5%
same,growth inhibition,[13]; at 3.7 µM,-6%
same,growth inhibition,[13]; at 11.0 µM,0%
same,growth inhibition,[13]; at 33.0 µM,1%
same,growth inhibition,[13]; at 100.0 µM,-3%
same,growth inhibition,[14]; at 1.2 µM,-3%
same,growth inhibition,[14]; at 3.7 µM,-6%
same,growth inhibition,[14]; at 11.0 µM,0%
same,growth inhibition,[14]; at 33.0 µM,12%
same,growth inhibition,[14]; at 100.0 µM,11%
same,growth inhibition,[15]; [17],-88%
same,growth inhibition,[15]; [18],-13%
same,growth inhibition,[15]; at 50.0 µM,60.4%
same,growth inhibition,[16]; at 1.2 µM,-2%
same,growth inhibition,[16]; at 3.7 µM,2%
same,growth inhibition,[16]; at 11.0 µM,10%
same,growth inhibition,[16]; at 33.0 µM,12%
same,growth inhibition,[16]; at 100.0 µM,10%
C/C=C/SC(=Nc1ccccc1)Nc1ccccc1,growth inhibition,[1]; at 1.2 µM,-3%
same,growth inhibition,[1]; at 3.7 µM,-5%
same,growth inhibition,[1]; at 11.0 µM,-6%
same,growth inhibition,[1]; at 33.0 µM,-6%
same,growth inhibition,[1]; at 100.0 µM,99% (active)
same,growth inhibition,[2]; at 1.2 µM,-3%
same,growth inhibition,[2]; at 3.7 µM,0%
same,growth inhibition,[2]; at 11.0 µM,-7%
same,growth inhibition,[2]; at 33.0 µM,-15%
same,growth inhibition,[2]; at 100.0 µM,97% (active)
same,growth inhibition,[3]; at 1.2 µM,3%
same,growth inhibition,[3]; at 3.7 µM,3%
same,growth inhibition,[3]; at 11.0 µM,11%
same,growth inhibition,[3]; at 33.0 µM,23%
same,growth inhibition,[3]; at 100.0 µM,39%
same,growth inhibition,[4]; at 1.2 µM,-6%
same,growth inhibition,[4]; at 3.7 µM,-8%
same,growth inhibition,[4]; at 11.0 µM,-9%
same,growth inhibition,[4]; at 33.0 µM,-13%
same,growth inhibition,[4]; at 100.0 µM,98% (active)
same,growth inhibition,[5]; at 1.2 µM,-5%
same,growth inhibition,[5]; at 3.7 µM,-7%
same,growth inhibition,[5]; [17],-10%
same,growth inhibition,[5]; at 11.0 µM,-7%
same,growth inhibition,[5]; at 33.0 µM,-8%
same,growth inhibition,[5]; [18],78% (active)
same,growth inhibition,[5]; at 50.0 µM,88% (active)
same,growth inhibition,[5]; at 100.0 µM,98% (active)
same,growth inhibition,[6]; at 1.2 µM,-6%
same,growth inhibition,[6]; at 3.7 µM,-5%
same,growth inhibition,[6]; [17],-9%
same,growth inhibition,[6]; at 11.0 µM,-9%
same,growth inhibition,[6]; at 33.0 µM,-8%
same,growth inhibition,[6]; [18],67%
same,growth inhibition,[6]; at 50.0 µM,49.2%
same,growth inhibition,[6]; at 100.0 µM,98% (active)
same,growth inhibition,[7]; at 1.2 µM,-4%
same,growth inhibition,[7]; at 3.7 µM,-4%
same,growth inhibition,[7]; at 11.0 µM,-5%
same,growth inhibition,[7]; at 33.0 µM,-4%
same,growth inhibition,[7]; at 100.0 µM,99% (active)
same,growth inhibition,[8]; [17],-5%
same,growth inhibition,[8]; [18],71% (active)
same,growth inhibition,[8]; at 50.0 µM,90.8% (active)
same,growth inhibition,[9]; at 1.2 µM,-9%
same,growth inhibition,[9]; at 3.7 µM,-18%
same,growth inhibition,[9]; at 11.0 µM,-15%
same,growth inhibition,[9]; at 33.0 µM,-24%
same,growth inhibition,[9]; at 100.0 µM,97% (active)
same,growth inhibition,[10]; [17],2%
same,growth inhibition,[10]; [18],33%
same,growth inhibition,[10]; at 50.0 µM,2.3%
same,growth inhibition,[11]; at 1.2 µM,10%
same,growth inhibition,[11]; at 3.7 µM,8%
same,growth inhibition,[11]; [17],10%
same,growth inhibition,[11]; at 11.0 µM,7%
same,growth inhibition,[11]; at 33.0 µM,-12%
same,growth inhibition,[11]; [18],36%
same,growth inhibition,[11]; at 50.0 µM,92.5% (active)
same,growth inhibition,[11]; at 100.0 µM,98% (active)
same,growth inhibition,[12]; at 1.2 µM,-3%
same,growth inhibition,[12]; at 3.7 µM,-3%
same,growth inhibition,[12]; at 11.0 µM,-7%
same,growth inhibition,[12]; at 33.0 µM,-9%
same,growth inhibition,[12]; at 100.0 µM,98% (active)
same,growth inhibition,[13]; at 1.2 µM,-4%
same,growth inhibition,[13]; at 3.7 µM,-3%
same,growth inhibition,[13]; at 11.0 µM,-6%
same,growth inhibition,[13]; at 33.0 µM,-5%
same,growth inhibition,[13]; at 100.0 µM,98% (active)
same,growth inhibition,[14]; at 1.2 µM,-4%
same,growth inhibition,[14]; at 3.7 µM,-5%
same,growth inhibition,[14]; at 11.0 µM,-7%
same,growth inhibition,[14]; at 33.0 µM,-3%
same,growth inhibition,[14]; at 100.0 µM,98% (active)
same,growth inhibition,[15]; [17],-10%
same,growth inhibition,[15]; [18],70% (active)
same,growth inhibition,[15]; at 50.0 µM,66.3%
same,growth inhibition,[16]; at 1.2 µM,-2%
same,growth inhibition,[16]; at 3.7 µM,-5%
same,growth inhibition,[16]; at 11.0 µM,-8%
same,growth inhibition,[16]; at 33.0 µM,-9%
same,growth inhibition,[16]; at 100.0 µM,98% (active)
